Test results published in PubChem BioAssay (NCI).
The panel holds about 83,000 compounds, 20% with a hit somewhere; the sample as a whole holds those more often.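 The test compound was applied at a single concentration to cells in 96-well plates for 48 hours, and percent growth was recorded.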 Unmarked numbers belong to inactive results. The source made the active and inactive calls.

system: HT29 colon; test: NCI-60 one-dose screen, 48 h (100 = growth as untreated, 0 = no growth, -100 = all killed); settings: 10 µM unless noted
Protocol: Growth inhibition of the HT29 human tumor cell line is measured as a screen for anti-cancer activity. Cells are grown in 96 well plates and exposed to the test compound for 48 hours. Compounds are tested at a single concentration, which is 10^-5 M for most compounds. The reported endpoint is percent growth (GI% or GIPRCNT), where numbers from 0 - 100% represent growth inhibition, and numbers from -100% - 0 represent cell death. For example, a value of 40 represents 60% growth inhibition. A value of 0 means no net growth occurred over the course of the experiment. A value of -40 indicates 40% of cells at the beginning of the experiment died by the end of the experiment. A value of -100 means all cells are dead at the end of the experiment.
NCI-60 Human Tumor Cell Lines Screen was performed using the standard one-dose NCI protocol, which is described in more detail at https://dtp.cancer.gov/discovery_development/nci-60/default.htm.
Compounds with GIPRCNT values below 10 were considered active. Activity score was based on GIPRCNT using the following formula: […]
Score is 0 for GIPRCNT values of 100 or above, 50 for GIPRCNT values of 0, and 100 for GIPRCNT values of -100.

Row | SMILES | growth
1 | O=c1ccn(Cc2cn(-c3c4ccccc4nc4ccccc34)nn2)c(=O)[nH]1 | 104%
2 | Cc1ccc(C(=O)NCCNc2nccc(-c3c(-c4cccc(F)c4)nc4sccn34)n2)cc1 | 35.9%
3 | CCCCCCn1c(-c2ccc(C(=O)O/N=C(\N)c3ccc(OC)cc3)cc2)nc(-c2ccccc2)c1-c1ccccc1 | 22%
4 | CCOC(=O)Nc1ccc(-c2nc(-c3cccc(OCCN4CCOCC4)c3)c(-c3ccnc(Br)c3)[nH]2)cc1 | 8.48% (active)
5 | Fc1cc2c(cc1Cl)N(c1ncnc3ccc(-c4cnc5cnccn45)cc13)CC2 | 87.9%
6 | CCn1cnc2c1c(=O)[nH]c(=O)n2CC1CCC(CNS(=O)(=O)c2ccc(OC3CCOCC3)c(F)c2)CC1 (stereo not given) | 37.8%
7 | COc1c(C2CC(=O)Nc3c2c(C)nn3-c2nc3ccccc3[nH]2)cc2c(c1OC)OCO2 (stereo not given) | 20.5%
8 | COc1cc(CCCO)c(OC)c(OC)c1OC | 108%
9 | CCN(CC)S(=O)(=O)c1ccc(NC(=O)CSc2nnc(C)n2-c2ccccc2)cc1 | 111%
10 | COc1ccc(C2C(N)=NNC2c2cccc(O)c2)cc1 (stereo not given) | 104%
11 | COc1ccc(-n2c(N)c(-c3nc4ccccc4[nH]3)cc(C#N)c2=O)cc1 | 90.2%
12 | OC(COc1ccccc1Cl)CN1CCN(c2cccc(Cl)c2)CC1 (stereo not given) | 99.2%
13 | C=C1C(=O)O[C@H]2[C@H]1CC/C(COC(=O)C(C)c1ccc(CC(C)C)cc1)=C\CC[C@@]1(C)O[C@@H]21 (stereo not given in full) | -54.1% (active)
14 | CCOC(=O)C1=C(N)Oc2c(sc3c(C)cccc23)C1c1ccc(Cl)cc1 (stereo not given) | 14.8%
15 | COc1ccc(C2CC(c3ccc(Nc4ccnc5cc(Cl)ccc45)cc3)=NN2C=O)cc1 (stereo not given) | 33.2%
16 | Cc1cc(=O)oc2cc(OC(=O)CN3CCN(C)CC3)ccc12 | 104%
17 | COc1ccc(S(=O)(=O)n2c3ccccc3n3ncc(-c4nnc(C)o4)c23)cc1 | 11.2%
18 | O=c1c2cc(F)ccc2sc2c(NCCCNCCO)nc3ccccc3c12 | -53.3% (active)
19 | CCOC(=O)c1cn2ncnc(Oc3ccc(NC(=O)NCCN4CCOCC4)c(Cl)c3)c2c1C | 104%
20 | O=C(O)C(c1ccccc1)N1C(=O)CSC1=S (stereo not given) | 106%

Row | SMILES | growth
21 | CC([C@H]1CCC2C3CCC4C[C@@H](NC=O)CC[C@]4(C)C3CC[C@@]21C)N(C)C (stereo not given in full) | -49.4% (active)
22 | Cc1cc2[nH]c(=O)c3c4ncccc4cn3c2cc1C | -23.7% (active)
23 | Cc1ccc(/C=C(\C#N)n2nc3cccc(F)c3n2)cc1 | 114%
24 | COc1cc(C(=O)c2cnc(-c3cccc4[nH]ccc34)[nH]2)cc(OC)c1OC | 7.58% (active)
25 | COC(=O)C(Cc1ccccc1)NC(=O)NC(=O)NC(=O)CI (stereo not given) | 50.1%
26 | Clc1ccc(C(/C=C/c2sc(Cl)nc2Cl)=N/Nc2cc(Cl)cc(Cl)c2)cc1 | 103%
27 | CCOC(=O)Cn1c(=O)c2c(c3ccccc3n2C)n2nnc(-c3ccccc3)c12 | 100%
28 | NC1CCN(c2nc(Nc3cccc(C(F)(F)F)c3)c3c(=O)[nH]ccc3n2)CC1 | -16.3% (active)
29 | Cc1ccc(C(C)C)cc1C(=O)C[n+]1ccccc1 | 88.2%
30 | CCOc1cccc(NC2=C(Br)C(=O)C(C)=C(C)C2=O)c1 | 107%
31 | CC(=O)N1CCN(c2ccc(OCC3CO[C@](Cn4ccnc4)(c4ccc(Cl)cc4Cl)O3)cc2)CC1 (stereo not given in full) | 80.6%
32 | O=[N+]([O-])c1ccccc1NCSc1ccc(Cl)cc1 | 108%
33 | Cc1ccc(C(=O)NN2C(=O)CSC2c2ccc(Cl)cc2)cn1 (stereo not given) | 105%
34 | O=C(Nc1ccc(F)cc1F)c1cc(F)ccc1O | 93.4%
35 | COc1ccc(-c2c(C(=O)NS(C)(=O)=O)n(Cc3cccc(C(F)(F)F)c3)c3ccccc23)cc1 | 97.5%
36 | Cc1nc(/N=C(\N)NC(=O)Nc2cccc(Cl)c2)sc1C | 30.2%
37 | COC(=O)Nc1ccc(-c2nc(-c3cccc(OC)c3)c(-c3ccnc(Br)c3)[nH]2)cc1 | 50.5%
38 | OC(COc1ccccc1)CN1CCN(c2ccc(Cl)cc2)CC1 (stereo not given) | 101%
39 | Cc1nc(NC(=O)COc2ccc(/C=C3\Cc4ccc(Cl)cc4C3=O)cc2)sc1C | 114%
40 | Cc1nn(-c2ccccc2)c2c1N=c1s/c(=C\c3ccc(C(F)(F)F)cc3)c(=O)n1CN2 | 77.6%
